# The panel holds about 83,000 compounds, 20% with a hit somewhere; the sample as a whole holds those more often.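 Single-concentration screen, 48 h exposure, 96-well plates. Endpoint: percent growth. Below 10 = active.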 Values without a mark were called inactive. Active and inactive are the calls of the source.
# Test system: NCI-H322M lung
# Assay: NCI-60 one-dose screen, 48 h (100 = growth as untreated, 0 = no growth, -100 = all killed)
# Settings: 10 µM unless noted
row,Compound,growth
1,COc1cc(NC(=O)CSc2nc3ccc(Cl)cc3c(=O)n2-c2ccc(F)cc2)cc(OC)c1OC,86.9%
2,Cc1ccc(C(=O)Nc2ccc(CN3CCN(C)CC3)c(C(F)(F)F)c2)cc1C#Cc1cnc(N)c2ccc(F)cc12,-99.3% (active)
3,FC(F)(F)c1cccc(-c2[nH]ncc2-c2nnnn2-c2ccccc2)c1,57.7%
4,COc1cc(CCNc2cnc3cc(N)cc(N)c3n2)cc(OC)c1,102%
5,CCOC(=O)CNS(=O)(=O)CC(=O)c1ccccc1,87.9%
6,O=C(Nc1ccc(Cl)cn1)C1(c2ccccc2)CCCCC1,119%
7,Brc1c(-c2ccncc2)nc2n1CCS2,107%
8,O=C(Nc1cccc(Cn2c(=O)[nH]c3ccc(Oc4ncccn4)cc3c2=O)c1)c1ccc(Cl)cc1,61.5%
9,CC(=O)c1cc(Nc2cc(C)nc(N)n2)cc(C(C)=O)c1,107%
10,O=C(Nc1cccc(Cn2c(=O)[nH]c3ccc(Oc4ncccn4)cc3c2=O)c1)c1cc(Cl)cc(Cl)c1,57.7%
11,C=C1CCC2C3(C)COC(c4ccccc4)OC3CCC2(C)C1C/C=C1/C(=O)OCC1O (stereo not given),87.3%
12,CC(C)(C)OC(=O)N1C/C(=C\c2ccccc2)C(=O)/C(=C/c2ccccc2)C1,92.6%
13,Nc1cc(N)c2nc(-c3ccccc3)c(NCCc3ccc(Cl)c(Cl)c3)nc2c1,-91.7% (active)
14,O=C(Nn1cnc2ccccc21)N1CCCC1,86.7%
15,O=C(Nc1cccc(Cn2c(=O)[nH]c3ccc(Oc4ncccn4)cc3c2=O)c1)c1cccc(F)c1,86.4%
16,O=C1NCCN1/N=C/c1c(Cl)nc2n1CCS2,94.6%
17,CC(=O)N1N=C(c2ccc(Cl)cc2)CC1c1cn(-c2ccccc2)nc1-c1ccc([N+](=O)[O-])cc1 (stereo not given),83.1%
18,Cc1c([C@H](C(Cl)Cl)[C@H](O)[C@H]2C[C@H](C)C(=O)O2)ccc2c1C(=O)[C@H]1[C@H]2C[C@@H](Br)[C@@]23O[C@@H](CO[C@H]2O)CC13C (stereo not given in full),33.1%
19,CCCCCC(=C/c1ccccc1)/C=N/N=C(N)N,20.3%
20,COc1cc2oc(-c3ccc(NC(=O)c4ccccc4)cc3)cc(=O)c2c(OC)c1OC,69.4%

row,Compound,growth
1,N#Cc1c(N)nc(Nc2nc3ccccc3[nH]2)nc1-c1ccc(Cl)cc1,117%
2,COc1cc(N)c2nccc(C)c2c1OC,106%
3,Cc1ccc(C(=O)NN)cc1,127%
4,COc1cc(OC)c2c(=O)cc(-c3ccccc3)oc2c1,93.2%
5,C/C=C(/C)C(=O)OC1C=C(CO)C(=O)C(OC(=O)/C(C)=C\C)C1C(C)C (stereo not given),-90.3% (active)
6,Cc1nn(-c2ccccc2)c(N)c1N=C1NC(=O)/C(=C/c2ccc(Cl)cc2)S1,81.8%
7,COCC(=O)NNc1[nH]c(-c2ccc(OC)cc2)cc1C#N,33.4%
8,Cc1ncc(C(=O)Nc2ccc(CN3CCN(C)CC3)c(C(F)(F)F)c2)cc1C#Cc1cnc(NC2CC2)c2ncccc12,-87.7% (active)
9,CCCOC(=O)c1c(C)n(C)c2scc[n+]12,51.2%
10,Cc1ccc2c(O)c(O)cc(NC(C)CCCN)c2n1 (stereo not given),26%
11,CC(=O)N(N=O)c1ccc([N+](=O)[O-])cc1Cl,74.3%
12,Cc1ccc2c(c1)C(=O)CCS2,93.5%
13,O=C(O)/C(Br)=C/c1c[nH]c2ccc(Br)cc12,116%
14,COc1ccc(-n2nnnc2-c2cn[nH]c2C(F)(F)F)cc1,105%
15,COc1ccc(C2C3(C#N)C(N)=NC(=C(C#N)C#N)C23C#N)cc1OC (stereo not given),111%
16,CCOC(=O)c1cc(-c2ccc(OC)cc2)[nH]c1NNC(=O)CCOC,118%
17,O=C(NCCCl)Nc1nccnc1OCc1ccc(F)cc1,104%
18,CC1=C(C)C(=O)C(C(C)C2=C(C)C(=O)C(C)=C(C)C2=O)=C(C)C1=O,111%
19,COc1cc(NC(C)CCCN)c2nccc(C)c2c1OC (stereo not given),103%
20,COc1cc2c(c(OC)c1OC)C(=O)CC(c1cccc(C(=O)Nc3cccc(Br)c3)c1)O2 (stereo not given),81.5%

# — PubChem BioAssay (NCI)
